Results filed as inconclusive are left out. More than one record can exist for a structure, and the calls need not agree. The source made the active and inactive calls. The calls were made as follows: active = hit-call score of the fitted dose curve at least 0.9, where 1 is the maximum; inconclusive = response in the unintended direction; inactive = score below 0.9.

The nature of assay [1]: ACEA_AR_agonist_AUC_viability: ACEA Biosciences xCELLigence Real-Time Cell Analysis on Androgen Receptor Agonism for Viability (AID 2283775).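 As to AC50: viability read 80 hours after compound addition.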 In outline:
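Real-time impedance tracking of 22Rv1 growth, readings every 5 min for 5 h then hourly; area-under-curve viability endpoint at 80 hours, relative to DMSO. Compounds at eight concentrations, 1:4 steps, top 100 uM, n = 2.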

Assay [2] is described as follows: ACEA_AR_antagonist_AUC_viability: ACEA Biosciences xCELLigence Real-Time Cell Analysis on Androgen Receptor Antagonism for Viability (AID 2283776).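 Also: 22Rv1 human prostate cancer cells growing on impedance electrode plates; hits lower the growth signal relative to DMSO meaning cytotoxicity.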 In outline:
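Real-time electrical impedance tracks 22Rv1 proliferation after continuous compound exposure (top 100 uM final, 1:4 steps, 8 concentrations). The 80 h area-under-curve serves as the cytotoxicity readout relative to DMSO.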

Assay [3] concerns the target Luciferin 4-monooxygenase (Photinus pyralis) (UniProt P08659). The assay is described as follows: CCTE_Simmons_QuantiLum_inhib_2: CCTE's Firefly Luciferase Inhibition Assay, Simmons Lab (AID 2283767).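 As to AC50: potency for inhibitors that lower luciferase luminescence relative to DMSO.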 In outline: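 Cell-free recombinant firefly luciferase (5 ng/well) in 200mM potassium phosphate with 1 mg/ml BSA, 30 min at 37C with 8 concentrations from 5 nM to 87.5 uM [final], 0.5% DMSO. Luminescence read after D-luciferin (150uM)/dATP (147uM) reagent injection, pH 7.8; triplicates.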

A short description of assay [4]: ACEA_ER_AUC_viability: ACEA Biosciences xCELLigence Real-Time Cell Analysis on Estrogen Receptor Agonism for Viability (AID 2283782).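 Also: hit means loss of impedance signal meaning reduced cell growth or viability.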 In outline: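 T-47D; phenol red-free RPMI1640 + 10% CS-FBS; 8 conc., 1:4 serial, max 100 uM final, ≤0.5% DMSO; n = 2; continuous exposure; impedance monitored to 80 h post-dose; AUC vs DMSO.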
Assay [5] deals with AR (gene 367) (UniProt P10275). Kind of assay: ACEA_AR_agonist_80hr: ACEA Biosciences xCELLigence Real-Time Cell Analysis on Androgen Receptor Agonism for Proliferation (AID 2283783).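 Also: hits increase impedance growth signal above DMSO baseline.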 In outline:
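Androgen-driven proliferation in 22Rv1 cells is tracked as electrical impedance, taken 80 h after continuous exposure to compound (eight concentrations, 1:4 steps, maximum 100 uM final). Activity is fitted in the positive direction with DMSO as baseline.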

A short description of assay [6]: ArunA_NOG_BranchPointsPerNeurite: ArunA Biomedical's Neurite Outgrowth (NOG) Assay for Branch Points Per Neurite (AID 2283759). In outline:
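Automated image analysis traced neurites (processes >10 um) from valid cell bodies after Hoechst and βIII-tubulin staining. hNN cells from H9 embryonic stem cells, 48 h exposure. Fitted bidirectionally against DMSO.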

The nature of assay [7]: STM_H9_NormalizedViability: Cytotoxicity Assessment at 120 hours in the Stemina devTOX quickPredict H9 human embryonic stem cell (hESC)-based Assay (AID 2283784). In outline:
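Pluripotent H9 hESCs were exposed, with chemical and media replaced every 24 h. Viability was read by CellTiter-Fluor fluorescence, background-corrected and normalized to the 0.1% DMSO neutral control per plate. Loss of signal was fitted.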

The target in assay [8] is zebrafish Estrogen Receptor (ESR1), esr1 (gene 259252) (UniProt P57717). The assay is described as follows: ATG_zfER1_XSP1: Attagene TRANS-FACTORIAL Multi-Species (XSP1) HepG2 Assay for zebrafish Estrogen Receptor (ESR1) (AID 2283772). Put shortly:
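Reporter mRNA induction, gauged via RT-PCR/capillary electrophoresis fluorescence relative to DMSO controls, in HepG2 cells transiently carrying GAL4-UAS reporter units; 24 h dosing.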

In assay [9] the test system is zebrafish Estrogen Receptor (ESR2B), gene 317733. Kind of assay: ATG_zfER2b_XSP1: Attagene TRANS-FACTORIAL Multi-Species (XSP1) HepG2 Assay for zebrafish Estrogen Receptor (ESR2B) (AID 2283773). Put shortly:
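Gain-of-signal endpoint relative to DMSO: reporter transcript levels quantified by RT-PCR and capillary electrophoresis after 24 h compound exposure of HepG2 cells expressing a zebrafish ER2b-Gal4 chimera.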

The subject of assay [10] is frog Estrogen Receptor (ESR2), gene 100174814. The assay is described as follows: ATG_frER2_XSP1: Attagene TRANS-FACTORIAL Multi-Species (XSP1) HepG2 Assay for frog Estrogen Receptor (ESR2) (AID 2283774). Put shortly: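 Transactivation of an exogenous receptor-Gal4 fusion is tracked in transfected HepG2 cells via induced reporter transcript levels. After 24 h treatment, RT-PCR with capillary electrophoresis quantifies signal gain over DMSO.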

The subject of assay [11] is frog Estrogen Receptor (ESR1), gene 398734. Kind of assay: ATG_frER1_XSP1: Attagene TRANS-FACTORIAL Multi-Species (XSP1) HepG2 Assay for frog Estrogen Receptor (ESR1) (AID 2283777). In outline: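 Human hepatoma HepG2 cells carried transiently transfected multiplexed Gal4-driven reporters and were exposed to test chemicals for 24 hours. Transcripts were quantified by fluorescent RT-PCR with capillary electrophoresis, referenced to DMSO.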

Assay [12] relates to zebrafish Estrogen Receptor (ESR2A), gene 317734. Kind of assay: ATG_zfER2a_XSP1: Attagene TRANS-FACTORIAL Multi-Species (XSP1) HepG2 Assay for zebrafish Estrogen Receptor (ESR2A) (AID 2283778). Put shortly: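 Cells were transfected, dosed for 24 h, then total RNA was isolated. After oligo(dT) reverse transcription, reporter sequences were amplified, FAM-labelled by primer extension, digested with HpaI and sized by capillary electrophoresis; DMSO served as baseline.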

In assay [13] the target is chicken Estrogen Receptor (ESR1), ESR1 (gene 396099) (UniProt P06212). Kind of assay: ATG_chERa_XSP1: Attagene TRANS-FACTORIAL Multi-Species (XSP1) HepG2 Assay for chicken Estrogen Receptor (ESR1) (AID 2283779). Put shortly: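 Human liver HepG2, transient MRTU transfection (NR-Gal4 chimeras, GAL4-UAS reporters); 24 h compound exposure; 3 nM 6-alpha-fluorotestosterone in medium. Total RNA → RT-PCR → 6-FAM primer extension → HpaI → CE. Positive direction vs DMSO baseline.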

Assay [14] has as its system turtle Estrogen Receptor (ESR1), gene 101933533. Kind of assay: ATG_trERa_XSP1: Attagene TRANS-FACTORIAL Multi-Species (XSP1) HepG2 Assay for turtle Estrogen Receptor (ESR1) (AID 2283781). In outline:
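Activity was taken as gain of reporter transcript over DMSO controls. HepG2 cells carrying GAL4-UAS-driven reporters were exposed for 24 h before RNA was extracted and reporter sequences were measured by fluorescence after capillary separation.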

Luciferin 4-monooxygenase (Photinus pyralis), sequence (P08659 whole entry, looked up): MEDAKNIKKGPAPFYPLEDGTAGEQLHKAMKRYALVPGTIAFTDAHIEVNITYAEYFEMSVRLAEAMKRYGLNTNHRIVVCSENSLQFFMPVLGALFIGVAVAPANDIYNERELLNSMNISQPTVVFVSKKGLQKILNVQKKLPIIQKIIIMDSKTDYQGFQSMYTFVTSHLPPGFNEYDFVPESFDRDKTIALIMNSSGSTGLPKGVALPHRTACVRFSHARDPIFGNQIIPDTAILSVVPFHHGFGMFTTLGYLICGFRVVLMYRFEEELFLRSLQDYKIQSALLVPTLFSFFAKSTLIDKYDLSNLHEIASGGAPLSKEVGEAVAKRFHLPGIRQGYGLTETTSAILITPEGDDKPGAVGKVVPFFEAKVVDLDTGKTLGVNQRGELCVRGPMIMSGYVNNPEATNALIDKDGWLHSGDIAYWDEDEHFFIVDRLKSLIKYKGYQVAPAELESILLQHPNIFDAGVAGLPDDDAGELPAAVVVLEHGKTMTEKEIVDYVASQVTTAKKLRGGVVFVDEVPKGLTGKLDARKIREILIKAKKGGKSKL
AR (gene 367), sequence (P10275 whole entry, looked up): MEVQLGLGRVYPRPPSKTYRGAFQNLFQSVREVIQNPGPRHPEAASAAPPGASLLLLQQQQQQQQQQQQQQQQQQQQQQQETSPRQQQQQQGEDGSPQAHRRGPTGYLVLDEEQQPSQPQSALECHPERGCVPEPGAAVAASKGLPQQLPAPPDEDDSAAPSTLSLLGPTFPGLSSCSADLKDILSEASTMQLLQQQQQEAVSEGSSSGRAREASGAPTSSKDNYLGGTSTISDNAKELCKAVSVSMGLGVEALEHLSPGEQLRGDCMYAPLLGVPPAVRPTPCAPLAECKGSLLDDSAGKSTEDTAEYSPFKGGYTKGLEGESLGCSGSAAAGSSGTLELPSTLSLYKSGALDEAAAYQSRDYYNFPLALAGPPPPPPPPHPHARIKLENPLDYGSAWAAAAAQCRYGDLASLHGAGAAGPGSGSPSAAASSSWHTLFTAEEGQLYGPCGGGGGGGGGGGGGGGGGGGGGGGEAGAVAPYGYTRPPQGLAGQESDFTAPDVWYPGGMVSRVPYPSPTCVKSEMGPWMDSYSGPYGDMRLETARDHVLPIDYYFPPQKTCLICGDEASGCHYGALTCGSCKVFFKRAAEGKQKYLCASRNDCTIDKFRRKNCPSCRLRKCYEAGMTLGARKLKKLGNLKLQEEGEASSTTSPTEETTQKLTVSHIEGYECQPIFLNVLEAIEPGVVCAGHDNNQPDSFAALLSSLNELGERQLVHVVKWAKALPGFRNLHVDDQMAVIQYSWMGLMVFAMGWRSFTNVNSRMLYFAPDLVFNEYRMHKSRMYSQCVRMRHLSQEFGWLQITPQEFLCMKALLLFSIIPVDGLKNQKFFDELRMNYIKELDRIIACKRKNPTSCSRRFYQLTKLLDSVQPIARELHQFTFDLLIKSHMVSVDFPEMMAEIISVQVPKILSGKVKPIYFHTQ
zebrafish Estrogen Receptor (ESR1), esr1 (gene 259252), sequence (P57717 whole entry, looked up, the tested form may be a part): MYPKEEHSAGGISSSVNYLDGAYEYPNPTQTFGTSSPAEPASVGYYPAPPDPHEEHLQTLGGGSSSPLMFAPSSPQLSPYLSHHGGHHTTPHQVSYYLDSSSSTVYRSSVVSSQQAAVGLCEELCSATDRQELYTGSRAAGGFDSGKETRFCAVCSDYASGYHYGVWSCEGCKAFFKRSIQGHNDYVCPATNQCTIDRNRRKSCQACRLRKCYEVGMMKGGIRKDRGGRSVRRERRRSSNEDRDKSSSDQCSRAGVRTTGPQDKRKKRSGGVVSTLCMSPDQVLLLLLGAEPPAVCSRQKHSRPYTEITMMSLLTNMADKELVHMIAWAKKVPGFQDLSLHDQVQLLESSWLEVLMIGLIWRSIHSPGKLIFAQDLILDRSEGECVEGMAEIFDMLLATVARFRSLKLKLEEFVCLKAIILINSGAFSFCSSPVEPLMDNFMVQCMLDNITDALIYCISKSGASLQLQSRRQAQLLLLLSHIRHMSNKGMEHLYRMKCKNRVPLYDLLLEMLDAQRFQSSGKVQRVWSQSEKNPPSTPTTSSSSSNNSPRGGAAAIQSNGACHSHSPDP
chicken Estrogen Receptor (ESR1), ESR1 (gene 396099), sequence (P06212 whole entry, looked up, the tested form may be a part): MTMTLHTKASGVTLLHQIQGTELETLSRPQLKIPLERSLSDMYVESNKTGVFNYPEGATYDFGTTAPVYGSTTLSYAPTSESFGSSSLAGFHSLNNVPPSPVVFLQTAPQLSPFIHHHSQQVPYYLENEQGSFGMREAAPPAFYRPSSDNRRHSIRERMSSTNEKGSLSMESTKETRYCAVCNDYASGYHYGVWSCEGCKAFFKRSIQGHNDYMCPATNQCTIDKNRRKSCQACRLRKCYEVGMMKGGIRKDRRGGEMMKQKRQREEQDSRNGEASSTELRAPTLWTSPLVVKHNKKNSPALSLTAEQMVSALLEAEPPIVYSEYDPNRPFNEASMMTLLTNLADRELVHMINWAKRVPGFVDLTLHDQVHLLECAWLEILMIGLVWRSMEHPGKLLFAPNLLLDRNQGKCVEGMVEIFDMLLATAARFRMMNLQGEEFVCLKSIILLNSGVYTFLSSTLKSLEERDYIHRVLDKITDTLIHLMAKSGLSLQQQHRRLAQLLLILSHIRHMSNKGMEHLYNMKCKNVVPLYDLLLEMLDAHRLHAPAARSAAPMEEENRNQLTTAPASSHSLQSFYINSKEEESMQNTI

Take `CC1=CC(=O)/C(=C(/C)O)C(=O)O1`: the compound was called inactive in [1] and in assay [2].
As a reminder, the AC50 is the midpoint of the concentration-response curve, whichever way the signal moves. With `CC(C)(C)c1csc(-c2cc3cc(OCc4ccccc4CC(=O)O)ccc3o2)n1`, the AC50 is 10.7 µM (active) in [3], 21.1 µM (active) in assay [1] and 23.7 µM (active) in assay [2].
On to `NCc1cccc(C2CCN(C(=O)c3ccc(C#Cc4ccccc4F)o3)CC2)c1`, for which the outcome in [3] and in assay [5] was inactive. The AC50 in assay [1] was 21.2 µM (active); in assay [2], 22.1 µM (active); in assay [4], 7.73 µM (active).
Consider `O=C(Nc1ccc(Cl)cc1)Nc1ccc(Cl)c(Cl)c1`, for which the compound was classed as inactive in assay [6], in assay [5] and in assay [7]. In addition, the AC50 in [3] is 15.1 µM (active); in assay [1], 6.35 µM (active); in assay [2] it was 5.85 µM (active); in assay [4] it was 18.7 µM (active).
As to `C[C@]12CC[C@@H]3c4ccc(O)cc4CC[C@H]3[C@@H]1CCC2=O`, the AC50 was 14.5 nM (active) in assay [8]; 3.05 nM (active) in [9]; 6.32 nM (active) in [10]; 71.6 µM (active) in assay [2]; 3.11 nM (active) in assay [11]; 3.83 nM (active) in [12]. The values for the AC50 in assay [13] and in [14] were 5.08 nM (active) and 3.09 nM (active), respectively. For the same compound, the call in assay [1] and in assay [2] was inactive.
For the compound `O=C1CCC(C2CCCCC2)CC1`, the AC50 is 3.38 µM (active) in assay [3], 50 µM (active) in assay [1] and 74.1 µM (active) in assay [2].
Take `O=C(O)Cc1cc(I)c(Oc2ccc(O)c(I)c2)c(I)c1`: in assay [3], the result was inactive. For the same compound, the AC50 in assay [1] was 22 µM (active); in [2] it was 20.3 µM (active).
`Cc1cc(F)ccc1-c1cc(N2CC[C@@H](O)[C@H]2CO)ncc1N(C)C(=O)C(C)(C)c1cc(C(F)(F)F)cc(C(F)(F)F)c1`: the AC50 was 8.51 µM (active) in assay [1] and 10.1 µM (active) in [2].
In the same order, the values of `c1ccc(C[n+]2cccc3ccccc32)cc1` are 50 µM (active) and 82.3 µM (active).
As for `CCCCCc1ccc(N)cc1`, the result in assay [3], in assay [2] and in [4] was inactive. For the same compound, the AC50 in assay [1] and in assay [4] was 50 µM (active) each time.
